# Inconclusive results are not listed. Unmarked numbers belong to inactive results. Active and inactive are the calls of the source. Calls come from the whole dose curve.
# Assay: p53 small molecule agonists, cell-based qHTS assay with human liver microsomes: qHTS cell viability counter screen (AID 1963579); note: nearly all actives have a fitted effect of over 45% in size
# Details: p53RE-bla HCT-116 viability, ATP luminescence, 16 h, HLM; series mostly up to 66 µM; activity change, negative = cytotoxicity: at the top concentration
# Text: National Center for Advancing Translational Sciences [NCATS]
# Division of Preclinical Innovation [DPI]
# U.S. Environmental Protection Agency [EPA]
# National Institutes of Environmental Health Sciences [NIEHS]
# National Toxicology Program [NTP]
# U.S. Food and Drug Administration [FDA]
# p53, a tumor suppressor protein, is activated following cellular insult, including DNA damage and other cellular stresses. The activation of p53 regulates cell fate by inducing DNA repair, cell cycle arrest, apoptosis, or cellular senescence. The activation of p53, therefore, is a good indicator of DNA damage and other cellular stresses. […] The activation of the reporter gene under culture conditions can be detected by fluorescence intensity. This cell line was used to screen the Tox21 10K compound library in the condition of presence of human liver microsomes and to identify agonists that activate the p53 signaling pathway after in vitro metabolic activation (Ooka et al., Archive of Toxicology 96:1975-1987, 2022).
# Tox21 Assay Protocol Summary:
# The p53RE-bla cells were dispensed at 4,000cells/3ul/well in 1536-well black-clear bottom plates. After the assay plates were incubated at 37 C, 5% CO2 incubator for 5 hours, 23 nL of compounds dissolved in DMSO, positive controls or DMSO only was transferred to the assay plate. Following compound addition, 3 uL of human liver microsomes (XenoTech, Kansas City, KS) at final concentration of 0.5 mg/mL and 1uL of B-Nicotinamide adenine dinucleotide 2'-phosphate (NADPH) at final concentration of 0.5 mg/mL were transferred to the assay plate. The plates were incubated at 37 C for 16 hours. 1 uL of LiveBLAzer detection mixture was added to each well and the plates were incubated at room temperature in the dark for 2 h. Fluorescence intensity at 460 and 530 nm emission and 405 nm excitation were measured by an Envision plate reader. For cell viability readout that measures cytotoxicity, 4 ul/well of CellTiter-Glo reagent was added into the assay plates using a Flying Reagent Dispenser. After 30 min incubation at room temperature, the luminescence intensity in the plates was measured using a ViewLux plate reader.
# % is set by controls: 0 for no effect and ±100 for the full control effect.
SMILES,"activity change, negative = cytotoxicity",Potency
CCCCC[Si](OCC)(OCC)OCC,0.739%,
CCOc1ccccc1OCC1CNCCO1 (stereo not given),2.55% [at 30.3 µM],
NC(=O)c1c(Cl)cccc1Cl,-0.929%,
O=C(CS)OCCOC(=O)CS,3.6%,
C=CC(=O)Nc1cc2c(Nc3ccc(F)c(Cl)c3)ncnc2cc1OCCCN1CCOCC1,7.37% [at 30.3 µM],
CCCCCCCCNC,0.108%,
Cc1ccc(C(C)(C)C)c(O)c1,,inactive
NC(=O)N1C(=O)C(C(=O)c2cc(Cl)cs2)c2cc(F)c(Cl)cc21 (stereo not given),-1.93%,
Clc1cccc(-c2cc(Cl)cc(Cl)c2)c1,3.76%,
O=Cc1cc(O)ccc1Br,-11.9%,
N=C(N)S(=O)O,3.42%,
CCO[Si](CC(C)C)(OCC)OCC,0.111%,
O=C(Nc1ccc(Cl)cc1)Nc1ccc(Cl)c(C(F)(F)F)c1,-6.03% [at 30.3 µM],
CCCOC(OCCC)OCCC,6.23%,
Cc1nn(C)c(Oc2ccccc2)c1/C=N/OCc1ccc(C(=O)OC(C)(C)C)cc1,13.9%,
CN(C)C(=O)NC1(c2ccccc2)CCN(CCC[C@]2(c3ccc(Cl)c(Cl)c3)CCCN(C(=O)c3ccccc3)C2)CC1,-5.88% [at 13.5 µM],
CC(C)(C)c1cc(CO)cc(C(C)(C)C)c1O,-7.79%,
CN(C)CCCO[C@@H]1[C@H]2OC(C)(C)O[C@H]2O[C@@H]1C(O)CO (stereo not given in full),-6.62% [at 30.3 µM],
COc1ccnc(CS(=O)c2nc3cc(OC(F)F)ccc3[nH]2)c1OC (stereo not given),0.965%,
c1ccc(-c2ccc(-c3ccccc3)cc2)cc1,5.03% [at 13.5 µM],

SMILES,"activity change, negative = cytotoxicity",Potency
COc1nccnc1NS(=O)(=O)c1ccc(N)cc1,21% [at 30.3 µM],
CCN(CC)c1ccc2c(c1)Oc1cc(N(CC)CC)ccc1C21OC(=O)c2ccccc21,1.41% [at 30.3 µM],
C[C@@H](Oc1ccc(CNC(=O)c2cccnc2Oc2ccc3c(c2)OCO3)c(F)c1)C(=O)O,15.1%,
CC1CN(c2ccccc2)NC1=O (stereo not given),1.23%,
CC1=CCCC(C)(C)C12CCC(C)O2 (stereo not given),3.4%,
CCOC(=O)/C=C/c1ccccc1,-3.32%,
O=C(CCCCCCC(=O)Nc1ccccc1)NO,19.4% [at 30.3 µM],
Nc1ccccn1,-5.38%,
Cc1ccc(C#N)cc1,1.46%,
Cc1ccc(C(C)OC(=O)C2(C)CCC(C(=O)O)C2(C)C)cc1 (stereo not given),-6.25% [at 30.3 µM],
CCCCCCCCCCCCCCCBr,0.0593% [at 30.3 µM],
C[C@@H]1C[C@H]2O[C@@]3(O[C@@H]2C(C)(C)O)[C@H](O)[C@@]2(C)[C@@H]4CC[C@H]5C(C)(C)[C@@H](O[C@@H]6OC[C@@H](O)[C@H](O)[C@H]6O)CC[C@@]56C[C@@]46CC[C@]2(C)[C@@H]13,-1.87% [at 30.3 µM],
CCCCCCCCCCCCCCCCN,-17.9% [at 30.3 µM],
CCOC(=O)Nc1ccc2c(c1)N(C(=O)CCN1CCOCC1)c1ccccc1S2,1.94% [at 30.3 µM],
O=C(Cl)c1c(Cl)cccc1Cl,0.841%,
CCO/C=C1\N=C(c2ccccc2)OC1=O,5.06%,
Oc1c(I)cc(Cl)c2cccnc12,-37.6%,
CCCc1ccc(OCC(=O)N2CCN(C(=O)COc3ccc(CCC)cc3OC)CC2)c(OC)c1,-3.43% [at 30.3 µM],
CCCCNc1ccc(C(=O)OCCN(CC)CC)cc1,-9.66% [at 30.3 µM],
CCCCCCCCCCCCCCCC(=O)OC/C=C(C)/C=C/C=C(C)/C=C/C1=C(C)CCCC1(C)C,-5.35%,
